Among the data in PubChem BioAssay (NCATS) are Potency values, retold here.

Inconclusive results are not listed. Entries that show only a call come without a potency. Activity calls are given as the source filed them. Calls come from the whole dose curve; as a rule, active = well fitted inhibition curve with a large enough effect; inconclusive = small, poorly fitted or top-dose-only effect; inactive = flat fitted curve, though single readings scatter.

Sequence of Calcium and integrin-binding protein 1 (Homo sapiens) (Q99828 whole entry, looked up): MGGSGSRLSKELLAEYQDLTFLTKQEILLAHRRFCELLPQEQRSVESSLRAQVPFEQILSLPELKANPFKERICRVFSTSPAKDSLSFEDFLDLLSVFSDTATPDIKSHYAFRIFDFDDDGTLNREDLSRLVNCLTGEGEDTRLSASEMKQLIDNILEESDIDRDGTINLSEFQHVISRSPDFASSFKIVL

The target in the experiment is Calcium and integrin-binding protein 1 (Homo sapiens) (UniProt Q99828). Nature of the experiment: Primary qHTS for Identification of Calcium Integrin Binding Protein 1 (CIB1) Competitor (AID 1508620).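 Note: GST tagged CIB1 binding a fluorescein labelled alphaIIb integrin peptide tracer; top concentration of the series differs between compounds.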 To be noted: CIB1-GST / FITC-alphaIIb peptide fluorescence polarization; series mostly up to 57.7 µM. The method in brief:
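Fluorescence polarization competition: CIB1-GST (1 uM final) preincubated with compound 15 min at room temperature, then FITC-labeled alphaIIb peptide (100 nM final) added for another 15 min. Polarization read at Ex 480/Em 540.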
A general note: Quantitative high-throughput screening tests each substance at several concentrations.
For the compound `CC(C)[C@@H](C)/C=C/[C@@H](C)[C@H]1CC[C@H]2C3=CC=C4C[C@@H](O)CC[C@]4(C)[C@H]3CC[C@]12C`, the Potency entry is “inactive”.
In the case of `CC1CCC2(C(=O)OC3OC(COC4OC(CO)C(O)C(O)C4O)C(O)C(O)C3O)CCC3(C)C(=CCC4C5(C)CCC(O)C(C)(C(=O)O)C5CCC43C)C2C1(C)O` (configuration not stated) it was “inactive”; in that of `O=C1C[C@@H](c2ccc(O)cc2)Oc2cc(O)ccc21`, “inactive”; in that of `CC(=O)O[C@H](C[C@@H](C)[C@H]1C(=O)[C@H](O)[C@@]2(C)[C@@H]3CCC4C(C)(C)[C@@H](O[C@@H]5OC[C@H](O)[C@H](O)[C@H]5O)CC[C@@]45C[C@@]35CC[C@]12C)[C@@H]1OC1(C)C` (some centres not stated), “inactive”.
In the case of `C=C(C)C1CC2(CO)C(=CC1=O)CCC(O)C2C` (configuration not stated) it was “inactive”; in that of `CNC(=O)O[C@H]1COc2ccc(N3CCN(C4COC4)CC3)cc2[C@@H]1NC(=O)c1ccc(F)cc1`, “inactive”; in that of `CCOC(=O)N1CCC(NCCNC(=O)c2ccccc2C)CC1`, “inactive”.
For the compound `Cc1ncc([N+](=O)[O-])n1CC(O)CN1CCOCC1` (configuration not stated), the Potency entry was “inactive”.
Consider `C=C(C)[C@H]1C[C@@H](O)C(=C)CC[C@@H](O)C(=C)[C@@H](O)C1`, for which the Potency result is “inactive”.
The same measure for `NCCCC[C@H](NC(=O)[C@@H]1Cc2ccccc2CN1C(=O)CCC(=O)c1ccccc1)C(=O)NCC(c1ccccc1)c1ccccc1`: “inactive”; for `COc1cc(C)c(C(=O)O[C@H]2[C@@H](O)[C@H](n3ccc(=O)[nH]c3=O)O[C@@H]2CO)c(OC)c1`: “inactive”; for `CC(/C=C/C1(O)C(C)(C)CC(O)CC1(C)O)OC1OC(CO)C(O)C(O)C1O` (configuration not stated): “inactive”.
